Compound activity: PubChem BioAssay, several laboratories
PrP 5UTR inh: suppresses PrP 5' UTR mRNA reporter expression; cell-based PrP 5' UTR mRNA reporter, plate reader; inhibition, % (no concentration beside the values); hit rate 0.35% among 340,000; in the data active = inhibition above about 52%; note: 0 = median of the neutral control wells
Y pestis TopoI: blocks Yersinia pestis topoisomerase I activity. Y. pestis Topo-I cleavage product accumulation, plate reader. activity, % at 10 µM. hit rate 0.064% among 360,000. AID 504884; in the data active = activity above about 50%, passing the limit was not always enough
GDH-TPI inh: counter-screen for M. tuberculosis FBA inhibitors: GDH-TPI coupled enzymes | GDH-TPI coupled enzyme counterscreen, NADH absorbance | AID 588335 | hit rate 1.2% among 360,000 | inhibition, % at 4.8 µM; in the data active = inhibition above about 30%;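 note: 0% = DMSO wells and 100% = wells lacking the enzyme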
Mtb FBA inh: Mtb fructose-bisphosphate aldolase inhibition; purified M. tuberculosis FBA, fluorescence read-out; inhibition, % at 1 µM; AID 588726; hit rate 2.3% among 360,000; in the data active = inhibition above about 27%;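 note: 0% = vehicle and 100% = reference inhibitor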
Target sequence (P9WQA3 whole entry, looked up): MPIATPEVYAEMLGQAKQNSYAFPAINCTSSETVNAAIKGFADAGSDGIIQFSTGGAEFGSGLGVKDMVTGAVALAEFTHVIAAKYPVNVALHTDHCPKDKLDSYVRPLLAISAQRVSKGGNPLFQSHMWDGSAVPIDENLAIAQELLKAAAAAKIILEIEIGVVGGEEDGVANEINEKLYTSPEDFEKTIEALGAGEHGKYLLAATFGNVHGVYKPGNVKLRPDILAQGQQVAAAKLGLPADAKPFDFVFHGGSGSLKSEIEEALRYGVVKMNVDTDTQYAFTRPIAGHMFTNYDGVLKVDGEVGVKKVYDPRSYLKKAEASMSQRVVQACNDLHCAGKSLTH
Mtb hypoxia inh: reduces hypoxia-regulated biosensor signal in M. tuberculosis | AID 1159583 | M. tuberculosis hypoxia-regulated fluorescent reporter, fluorescence | hit rate 0.1% among 300,000 | fluorescence inhibition, % (no concentration beside the values); in the data active = fluorescence inhibition mostly above about 23%, no sharp cut-off; inactive = mostly below about 17%
PrPC TRFRET: cell surface PrPC inhibition, primary TR-FRET screen | hit rate 0.43% among 370,000 | inhibition, % at 13.8 µM | TR-FRET read-out; in the data active = inhibition above about 24%; note: 0% = median of the test wells and 100% = reference compound wells
* hit, by the source's call. Sampled rows, rich in hits. Any-hit rate of the full collection: about 3.8%.

For Clc1ccccc1CN1CCN(/N=C/C=C/c2ccco2)CC1 the results were PrP 5UTR inh -43.1, Y pestis TopoI -6.8, GDH-TPI inh 41.5*, Mtb FBA inh -0.9 and PrPC TRFRET 5.2.
`CN(C)c1ccc(C=Nc2ccccc2C(N)=O)cc1` gave PrP 5UTR inh 3.2, Y pestis TopoI -1.0, GDH-TPI inh 38.3*, Mtb FBA inh 5.5, Mtb hypoxia inh -4.0 and PrPC TRFRET 1.2.
`COc1cccc(-c2c(C(=O)NN=Cc3ccc(C)s3)nnn2-c2nonc2N)c1` gave Mtb hypoxia inh 10.3.
`CSc1nnc(NC(=O)c2ccc3c(c2)OCO3)s1` gave PrP 5UTR inh 62.6*, Y pestis TopoI 6.6, GDH-TPI inh 8.9, Mtb FBA inh 0.1, Mtb hypoxia inh -1.0 and PrPC TRFRET -2.2.
For CC1CN(C(C)CO)C(=O)c2cc(NC(=O)C3CCCCC3)ccc2OC1CN(C)S(=O)(=O)c1ccc(F)cc1 (stereo unspecified) the results were Mtb hypoxia inh 0.6.
For COc1cccc(C(=O)Nc2ccc(-c3nnc(-c4ccco4)o3)cc2)c1 the results were PrP 5UTR inh -19.6, Y pestis TopoI 0.1, GDH-TPI inh 15.5, Mtb FBA inh 1.0 and PrPC TRFRET -4.8.
For C[N+]1([O-])C2Cc3cc4c(cc3C1Cc1cc3c(cc12)OCO3)OCO4 (stereo unspecified) the results were Mtb hypoxia inh -0.5.
Screening CN(C)CCNc1oc(COc2ccc(Cl)cc2Cl)nc1C#N returned Y pestis TopoI -7.2, GDH-TPI inh 3.4, Mtb FBA inh 2.7, Mtb hypoxia inh 1.9 and PrPC TRFRET -6.3.
Screening COc1ccc(C(=O)C(=CO)N=Nc2ccc(F)cc2)cc1 returned Mtb hypoxia inh 2.5.
Screening COc1ccc(/C=N/N=C2/NC(=O)C(c3ccccc3)S2)c(OC)c1 (stereo unspecified) returned PrP 5UTR inh -5.6, Y pestis TopoI 3.9, GDH-TPI inh 31.5*, Mtb FBA inh -4.2 and PrPC TRFRET -7.1.
O=C(c1cc(-c2cccc(Cl)c2)nc2ccccc12)N1CCN(c2ccccn2)CC1 was read as PrP 5UTR inh -16.3, Y pestis TopoI 34.8, GDH-TPI inh 2.1, Mtb FBA inh -0.6, Mtb hypoxia inh -0.5 and PrPC TRFRET -0.2.
CCOCCCNC(=O)c1c(N)n(-c2ccc3c(c2)OCO3)c2nc3ccccc3nc12 was read as PrP 5UTR inh -6.7, Y pestis TopoI -1.2, GDH-TPI inh 1.6, Mtb FBA inh 4.8, Mtb hypoxia inh 13.9 and PrPC TRFRET -4.2.
For Cc1ccc(C=CC2=NN(C)C(=O)CC2)cc1 the results were Mtb hypoxia inh 8.0.
For COc1cc(OC)cc(-c2nc3ccccc3s2)c1 the results were PrP 5UTR inh -98.7, Y pestis TopoI -1.5, GDH-TPI inh 6.6, Mtb FBA inh 9.4, Mtb hypoxia inh 5.7 and PrPC TRFRET 0.0.
`CSc1cnc2c(=O)n(C)c(=O)[nH]c2n1` gave PrP 5UTR inh -12.4, Y pestis TopoI -10.4, GDH-TPI inh 22.6, Mtb FBA inh 129.7*, Mtb hypoxia inh 9.4 and PrPC TRFRET -3.0.
`Cc1cccc(C=NNC(=O)c2c(-c3ccccc3)noc2C)c1O` gave Mtb hypoxia inh 2.7.
Screening Cc1ccc(-n2c(C)cc(C(=O)Cn3nc(C(=O)O)c4ccccc4c3=O)c2C)cc1 returned PrP 5UTR inh -3.9, Y pestis TopoI 79.3*, GDH-TPI inh 6.6, Mtb FBA inh -0.6, Mtb hypoxia inh -11.0 and PrPC TRFRET -4.5.
For Cc1cc(=O)oc2cc(OCC(=O)N3CC(=O)Nc4ccccc43)c(Cl)cc12 the results were PrP 5UTR inh -3.0, Y pestis TopoI -2.9, GDH-TPI inh 11.2, Mtb FBA inh 22.3, Mtb hypoxia inh -6.3 and PrPC TRFRET 0.9.
COCCCNC(=O)Cn1cc(/C=C(\C#N)C(=O)NC2CCCC2)c2ccccc21 was read as PrP 5UTR inh -5.7, Y pestis TopoI -5.3, GDH-TPI inh 33.3*, Mtb FBA inh -1.0, Mtb hypoxia inh -4.6 and PrPC TRFRET -5.3.
For Cc1nc(SCc2nc3ccccc3[nH]2)c2oc3ccccc3c2n1 the results were PrP 5UTR inh -5.2, Y pestis TopoI 23.6, GDH-TPI inh -5.1, Mtb FBA inh -7.3, Mtb hypoxia inh 15.4 and PrPC TRFRET -5.0.
`CCC1=NNc2cccc3c(OC)ccc1c23` gave Mtb hypoxia inh 60.1*.
For CCOC(=O)C1C2COc3cc(OC)ccc3C2N2C(=O)c3cc(OC)c(OC)cc3NC(=O)[C@@]12C (stereo partly specified) the results were Mtb hypoxia inh 3.7.
COc1ccc(/C=C/C(=O)Nc2ccccc2C(=O)O)cc1OC was read as PrP 5UTR inh -4.3, Y pestis TopoI 1.4, GDH-TPI inh 46.9*, Mtb FBA inh 4.5 and PrPC TRFRET -2.4.
Screening Cn1c(C(=O)NCCN2CCOCC2)cc2c(=O)n3ccccc3nc21 returned PrP 5UTR inh -13.2, Y pestis TopoI -12.0, GDH-TPI inh 22.4, Mtb FBA inh active, Mtb hypoxia inh -0.6 and PrPC TRFRET -19.9.
COC(=O)c1ccc(COc2ccc(/C=C(\C#N)c3nc4ccccc4[nH]3)cc2OC)o1 was read as PrP 5UTR inh -10.4, Y pestis TopoI 8.3, GDH-TPI inh 32.1*, Mtb FBA inh 6.0, Mtb hypoxia inh -19.7 and PrPC TRFRET -9.3.
For Cc1nc(N2CCOCC2)c2c(C)c(C(=O)Nc3ccc(F)cc3F)sc2n1 the results were PrP 5UTR inh 5.7, Y pestis TopoI -2.5, GDH-TPI inh 37.5*, Mtb FBA inh 1.4, Mtb hypoxia inh -1.6 and PrPC TRFRET 12.6.
`CCN(CC)C(=O)COc1ccc(-c2nnc(Nc3ccc(OC)c(C(=O)NC)c3)c3ccccc23)cc1` gave PrP 5UTR inh -19.6, Y pestis TopoI 9.8, GDH-TPI inh 45.6*, Mtb FBA inh 0.0, Mtb hypoxia inh 0.9 and PrPC TRFRET -21.8.
Screening COc1ccccc1/C=C/C=NN1CCN(Cc2ccccc2Cl)CC1 returned Mtb hypoxia inh -4.9.
`Cc1cc(NC(=O)C(C)SCC(=O)N(C)CC(=O)Nc2ccc(F)cc2)no1` (stereo unspecified) gave PrP 5UTR inh 2.9, Y pestis TopoI 100.9*, GDH-TPI inh 3.1, Mtb FBA inh 7.4, Mtb hypoxia inh 9.0 and PrPC TRFRET 4.8.
`Cc1ccc(/C=N/Nc2ncnc3nc[nH]c23)cc1` gave PrP 5UTR inh -44.8, Y pestis TopoI 3.2, GDH-TPI inh 64.2*, Mtb FBA inh -4.6 and PrPC TRFRET -2.2.
For COC(=O)C1=CN(c2ccc(Cl)cc2)C=C(C(=O)OC)C1c1ccc([N+](=O)[O-])cc1 the results were PrP 5UTR inh -5.5, Y pestis TopoI -0.3, GDH-TPI inh 2.1, Mtb FBA inh -0.7, Mtb hypoxia inh 0.9 and PrPC TRFRET -4.8.
For O=C1C=C(c2ccoc2)N2CCC[C@H]2C1 the results were PrP 5UTR inh -12.2, Y pestis TopoI -3.5, GDH-TPI inh 38.8*, Mtb FBA inh 1.3, Mtb hypoxia inh -0.8 and PrPC TRFRET 2.5.
For O=C(O)c1ccc(C=NNC(=O)c2cc(-c3ccc4c5c(cccc35)CC4)n[nH]2)cc1 the results were Mtb hypoxia inh 13.7.
